# Test results as given in PubChem BioAssay AID1578 (Sanford-Burnham Center for Chemical Genomics, 2009).
# About 3,000 (1%) of roughly 290,000 compounds were called active. No stated cut-off is given here; in the data, active means inhibition mostly above about 36% (no sharp cut-off); inactive means mostly below about 34%. Shown is part of a subset that was picked to be rich in actives.
# Assay: inhibition of NOD1-driven NF-kB reporter – cell-based, luminescence, uHTS, primary screen (AID 1578);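 further: HEK-293T reporter cells stimulated with the NOD1 agonist gamma-tri-DAP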
# Conditions: NOD1-driven NF-kB luciferase reporter cells, at 4 µM, active compounds read high
row,Structure (SMILES),inhibition
1,Cc1ccc(NC(=O)c2cc(=O)c3ccccc3o2)cc1S(=O)(=O)N1CCOCC1,-6.6% (inactive)
2,COc1ccc(OC(C)C(=O)N2CCCc3ccccc32)cc1 (stereo unspecified),-45.6% (inactive)
3,CC1CN(S(=O)(=O)c2cccs2)CC(C)O1 (stereo unspecified),34.6% (active)
4,CN=c1scc(-c2ccccc2F)n1/N=C/c1ccc(O)c(O)c1O,-44.9% (inactive)
5,COc1ccc(CCNC(=O)C(C)OC(=O)c2ccco2)cc1OC (stereo unspecified),-19.4% (inactive)
6,Cc1cccc(Nc2ccc3nonc3c2[N+](=O)[O-])c1C,-9.3% (inactive)
7,Cc1nc2ccccn2c1C(=O)N=Nc1c(O)n(CCC(C)C)c2ccccc12,92% (active)
8,COc1ccc(C(=O)ON=C2CCN(C)CC2)cc1,-31.9% (inactive)
9,CN1/C(=C\C(=O)C[n+]2cccc(C(N)=O)c2)C(C)(C)c2ccccc21,7.7% (inactive)
10,Cc1cc(Cl)ccc1OC(C)C(=O)Nc1ccc(C(=O)Nc2ccccc2C(=O)O)cc1 (stereo unspecified),82.7% (active)
11,COc1ccc(C(=O)C2CCCN(Cc3ccc4nonc4c3)C2)cc1OC (stereo unspecified),-4.5% (inactive)
12,Cc1cc(C2=NNC(=NC3CCCCC3)SC2)c(C)n1-c1c(C)n(C)n(-c2ccccc2)c1=O,2.7% (inactive)
13,CSCCC(NC(=O)C1CCC(C)CC1)C(=O)N1CCN(c2ccccn2)CC1 (stereo unspecified),4.8% (inactive)
14,CCOC(=O)c1c(NC(=O)N/N=C/c2ccccc2OCC)sc(C(C)=O)c1C,-33.7% (inactive)
15,Cc1nn(-c2ccccc2)nc1C(=O)Nc1nnc(C(F)(F)F)s1,54.4% (active)
16,O=Nc1ccc(O)c2ncccc12,19.6% (inactive)
17,O=C1Cc2ccccc2C(=O)N1c1ccc(F)cc1Cl,-16.4% (inactive)
18,COc1ccc2nc(NC(C)=O)sc2c1,-12.9% (inactive)
19,COCCn1c(C)cc(C(=O)COC(=O)c2ccc(Br)o2)c1C,-30.4% (inactive)
20,CCSc1nnc(NC(=O)C2CCCCC2)s1,-31.5% (inactive)
21,CC(=O)c1ccccc1NC(=O)CCCNC(=O)c1ccc(Cl)cc1,17.3% (inactive)
22,COc1ccc(Cn2c3nc4ccccc4nc3c3c(=O)n(Cc4ccco4)cnc32)cc1,32.5% (inactive)
23,Cn1cc(Br)c(C(=O)N/N=C/c2cccc(OC3CSC3)c2)n1,0.1% (inactive)
24,CC1(C)Cc2c(sc(NC(=O)c3ccccc3)c2C(=O)O)CO1,-22.9% (inactive)
25,COc1ccc(C(=O)Nc2ccc(CN3CCCCC3)cc2)cc1,-37.1% (inactive)
26,CN(C(=O)COC(=O)/C=C/c1ccc(C(F)(F)F)cc1)C1CCS(=O)(=O)C1 (stereo unspecified),-16.9% (inactive)
